Measurements taken from PubChem BioAssay (NCI).
The panel holds about 83,000 compounds, 20% with a hit somewhere; the sample as a whole holds those more often.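 Results are percent growth after 48 hours of single-concentration exposure. 100 means growth as in untreated cells, lower positive values show inhibition; negative values down to -100 show cell death.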 Unmarked numbers belong to inactive results. Active and inactive are the calls of the source. Rule for the calls: active = growth percent below 10; inactive = the rest.

system: DU-145 prostate; assay: NCI-60 one-dose screen, 48 h (100 = growth as untreated, 0 = no growth, -100 = all killed); conditions: 10 µM unless noted

Structure (SMILES)	growth
CCCCNC(=O)Oc1ccc(/C(=C(/C)Cc2ccc(OC)cc2)c2ccc(OCCN(CC)CC)cc2)cc1	91.7%
Cc1nc2sc(C(=O)Nc3cccc(Br)c3)c(N)c2cc1C(O)c1ccccc1 (stereo not drawn)	23.8%
CCn1cc(C(=O)O)c(=O)c2cc(F)c(N3CCN(CC(=O)Nc4ccc(S(=O)(=O)Nc5nccc(C)n5)cc4)C(C)C3)c(F)c21 (stereo not drawn)	105%
C#CCOc1ccc2ncnc(Nc3ccc(NC(=O)C=C)cc3)c2c1	-29.8% (active)
Nc1ncnc2c1C(c1ccc(Br)cc1)c1sc3c(F)cccc3c1O2 (stereo not drawn)	102%
N#Cc1nc(-c2ccc(Cl)cc2)oc1S(=O)(=O)N1CCN(c2ccc(F)cc2)CC1	97.3%
CCn1c(SCC(=O)N/N=C(\C)c2ccc(Cl)cc2)nc2c1c(=O)n(C)c(=O)n2C	108%
Cc1ccc(C2=Nc3c(N)ncnc3NC(c3cccc(Nc4ccnc5cc(C(F)(F)F)ccc45)c3)C2)cc1 (stereo not drawn)	64.9%
CCCCCCCCCCCCCCCCCCOc1ccccc1CC(=O)OCC[N+](C)(C)C	36.1%
CC(C)C1=NOC(=O)C1=Cc1cn(-c2ccccc2)nc1-c1ccc(F)cc1	74%
O=C(NNC(=O)c1ccc(NC(=O)c2ccccn2)cc1)Nc1ccc([N+](=O)[O-])cc1	106%
CSc1nc2ccccc2cc1/C=C1/C=C(c2ccccc2)NC1=O	93.2%
CC(C)c1ccc(-n2c(=S)[nH]c3sc4cc(O)ccc4c3c2=O)cc1	104%
